This is a sample that favours compounds with a hit; in the whole collection about 5% have one here.
SENP6 block: blocks the human protease SENP6; Recombinant SENP6 catalytic domain, aminoluciferin luminescence; inhibition, % at 10 µM; 330,000 tested, 1.8% active; AID 2599;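 active = inhibition above about 50% at the single tested dose, limit read from the data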
SENP8 block-1: SENP8 (human) protease inhibition; 360,000 tested, 0.64% active; inhibition, % at 20 µM; recombinant SENP8, Nedd8 substrate fluorescence; AID 602440; in the data active = inhibition mostly above about 40%, no sharp cut-off; inactive = mostly below about 27%
Target sequence (Q96LD8 whole entry, looked up): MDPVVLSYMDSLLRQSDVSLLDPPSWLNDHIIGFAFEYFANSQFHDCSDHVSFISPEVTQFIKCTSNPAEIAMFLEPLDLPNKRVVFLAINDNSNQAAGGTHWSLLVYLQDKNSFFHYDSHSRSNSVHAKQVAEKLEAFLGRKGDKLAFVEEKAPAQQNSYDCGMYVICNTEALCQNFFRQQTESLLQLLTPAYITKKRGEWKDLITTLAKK
EBI2 antag: blocks human EBI2 receptor beta-arrestin signaling; EBI2 beta-arrestin recruitment, luminescence, 7a,25-OHC stimulated; AID 651636; inhibition, % at 5 µM; 360,000 tested, 0.81% active; P32249; in the data active = inhibition above about 38%;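 note: enzyme fragment complementation signal reports receptor beta-arrestin coupling in cells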
SENP8 block-2: SENP8 protease inhibition; purified SENP8, Z-RLRGG-aminoluciferin cleavage, luminescence; inhibition, % at 10 µM; 330,000 tested, 1.2% active; AID 2540; in the data active = inhibition above about 50%
SENP7 block: blocks the human protease SENP7; recombinant SENP7, Z-RLRGG-aminoluciferin luminescence, 40 min; inhibition, % at 5 µM; 330,000 tested, 1.5% active; AID 434973;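 active = inhibition above about 50% at the single test dose, limit read from the data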
Target sequence (Q9BQF6 706-1050 limits assumed): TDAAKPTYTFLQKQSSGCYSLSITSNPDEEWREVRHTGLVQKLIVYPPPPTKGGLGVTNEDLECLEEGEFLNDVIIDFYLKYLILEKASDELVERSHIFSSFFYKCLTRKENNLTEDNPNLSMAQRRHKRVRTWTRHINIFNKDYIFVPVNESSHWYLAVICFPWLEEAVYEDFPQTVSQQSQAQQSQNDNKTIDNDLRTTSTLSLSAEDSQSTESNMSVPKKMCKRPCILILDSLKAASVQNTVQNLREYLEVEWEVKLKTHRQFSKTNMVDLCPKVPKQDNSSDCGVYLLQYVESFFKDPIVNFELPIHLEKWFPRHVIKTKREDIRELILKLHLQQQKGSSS
AHR act: human AHR activation; AID 2796; activation, % at 5 µM; AHR-responsive luciferase reporter cells, luminescence; 320,000 tested, 2.5% active; P35869; in the data active = activation above about 47%
Numbers stand for hits; i = inactive; nt = no result given.

SMILES | SENP6 block | SENP8 block-1 | EBI2 antag | SENP8 block-2 | SENP7 block | AHR act
Nc1ccccc1SC1CC(=O)N(c2ccc3c(c2)OCO3)C1=O (stereo unspecified) | i | i | i | i | i | 71.8
CN(C)CCCNC(=O)/C(=C/c1ccc(-c2ccc([N+](=O)[O-])cc2)o1)NC(=O)c1ccccc1 | i | i | i | i | i | i
CCc1noc(C)c1C(=O)Nc1ccc(F)c(F)c1 | i | i | i | i | i | i
CN(C(=O)c1nn(C)c2c1CSc1ccccc1-2)c1ccccc1Cl | i | i | i | i | i | i
COc1ccc(NC(=O)C(=O)NCCO)cc1Cl | i | i | i | i | i | 59
N#Cc1nc(-c2ccc(Cl)cc2)oc1NCCc1ccccn1 | i | i | i | i | i | i
Cc1ccc2nc(NC(=S)NC(=O)c3cccs3)sc2c1 | i | i | i | i | i | i
O=C(Cc1coc2ccc3ccccc3c12)Nc1nnc(C2CC2)s1 | i | i | i | i | i | 69
COCCN=c1scc(-c2cc(OC)c(OC)c(OC)c2)n1/N=C/c1c(C)[nH]c2ccccc12 | i | i | i | i | i | 56
Cc1nc(SCC(=O)Nn2c(-c3ccccc3)nc3ccccc3c2=O)n[nH]1 | i | i | i | i | i | 74.2
COc1ccc2sc(-c3ccc(N(C)C)cc3)c(C#Cc3cncn3C)c2c1 | i | i | i | i | i | 71
CC1(C(=O)NS(=O)(=O)c2cccc(F)c2)CCN1C(=O)C1CCCCC1 (stereo unspecified) | nt | i | i | nt | nt | nt
O=C(Nc1nccs1)c1ccc2c(=O)n3c(nc2c1)CCCCC3 | i | i | i | i | i | 76
O=C(Nc1n[nH]c(=S)s1)c1ccc2ccccc2c1 | 91 | i | i | 82 | 63 | i
O=C1NC[C@@H](CCCCN2C[C@H](Cc3ccc(O)cc3)N(CCC3CCCCC3)C(=O)C2=O)N(Cc2ccccc2)C1=O | nt | i | i | nt | nt | nt
CC1=C(C)C(=O)C(N2CCOCC2)=CC1=O | nt | 47.3 | i | nt | nt | nt
O=C(CNCc1cccc(Cl)c1)N1CCc2ccccc2C1 | i | i | i | i | i | i
COc1cc2ncnc(N[C@H](C)c3ccccc3)c2cc1OC | i | i | i | i | i | i
CN(c1ccc(O)cc1)c1nc(-c2cccs2)cs1 | i | i | i | i | i | 47
CCCC(C)C(=O)Nc1nc(C)c(-c2csc(Nc3ccc(Cl)cc3)n2)s1 (stereo unspecified) | i | i | i | i | i | 78.7
CC(C)Cc1nc2oc3c(N4CCN(CCO)CC4)ncnc3c2c2c1CCCC2 | i | i | 51.2 | i | i | i
c1ccc(-c2cncnc2)cc1 | i | i | i | i | i | i
O=C(Cn1cnc2ccccc21)N/N=C/c1ccc([N+](=O)[O-])cc1 | i | i | i | i | i | 48.7
Brc1ccc2[nH]c3c(N4CCc5ccccc5C4)ncnc3c2c1 | i | nt | nt | i | i | 50.8
CC(C)C[C@H]1CN(CCCC[C@@H]2CNC(=O)C(=O)N2CCc2ccccc2)C(=O)C(=O)N1Cc1ccccc1 | nt | i | i | nt | nt | nt
SMILES | SENP6 block | SENP8 block-1 | EBI2 antag | SENP8 block-2 | SENP7 block | AHR act
O=C1CCC(=O)c2ccc3c4c(ccc1c24)CC3 | nt | i | i | nt | nt | nt
CCCNC(=O)c1c[nH]c2ccc(S(=O)(=O)N(C)c3ccc(OCC)cc3)cc2c1=O | i | nt | nt | i | i | 54
Cc1cc(C)c(C#N)c(Oc2ccc(F)cc2)n1 | i | i | i | i | i | i
CCSc1ccccc1-c1nc(-c2ccncc2)no1 | i | i | i | i | i | 65
NC(Cc1ccc(F)cc1)c1csc(Nc2ccc(C(F)(F)F)cn2)n1 (stereo unspecified) | nt | i | i | nt | nt | nt
O=C(OCc1ccccc1)c1ccc2c(c1)-c1ccccc1C2=O | i | i | i | i | i | i
O=C1C=C(N2CCOCC2)c2ccccc2C1=O | 90.4 | i | i | 93.7 | 90.3 | i
CC1Oc2ccccc2N(Cc2ccc(F)cc2)C1=O (stereo unspecified) | i | i | i | i | i | i
Cc1sc2nc3c4ccccc4c(NCc4ccco4)nn3c(=O)c2c1C | 72 | i | i | 71 | 76 | i
CC1(c2nnnn2Cc2ccccc2)CCC(=O)N1CCc1ccccc1F (stereo unspecified) | nt | i | i | nt | nt | nt
Cc1cc(C(=O)NNC(=S)NCC(C)C)no1 | i | i | i | i | i | i
O=C(NCC1OCCc2ccccc21)c1cc(COc2ccc(F)cc2Cl)on1 (stereo unspecified) | i | i | i | i | i | i
CCCc1nc2c(=O)n(C)c(=O)nc-2n(C)n1 | nt | 120 | i | nt | nt | nt
N/C(=N\OC(=O)c1ccccc1Cl)c1ccncc1 | i | i | i | i | i | 59
Nc1nccc(-c2ccc(-n3cnc4ccccc43)cc2)n1 | i | i | i | i | i | 48
CSc1n[nH]c2nc3c(c(=O)n12)C1(CCCC1)Cc1ccccc1-3 | i | i | i | i | i | 79
c1ccc(C2=Nc3ccccc3SC2c2nc3ccccc3[nH]2)cc1 (stereo unspecified) | 52.4 | nt | nt | i | 54.5 | i
Cn1ccnc1SCC(=O)c1cccc(C(F)(F)F)c1 | i | i | i | i | i | i
O=[N+]([O-])c1cccnc1-n1cnc2ccccc21 | i | i | i | i | i | i
Nc1c(C(=O)C2CC2)sc2nc(-c3ccccc3)cc(C(F)(F)F)c12 | i | i | i | i | i | i
COc1ccccc1NC(=O)/C(=C\c1cccs1)NC(=O)c1ccco1 | i | i | i | i | i | 66
CC(C)NC(=O)/C(C#N)=C/c1ccc(N(C)C)o1 | i | 40 | i | i | i | i
CC(C)(C)C(=O)C(C(c1ccccc1)N1CCOCC1)N1CCOCC1 (stereo unspecified) | nt | i | i | nt | nt | nt
CCOc1ccc(C(=O)Cc2ccccc2)cc1 | nt | i | i | nt | nt | nt
Cc1cc(NCCCn2ccnc2)n2nc(C)c(-c3ccccc3)c2n1 | i | i | i | i | i | 112
SMILES | SENP6 block | SENP8 block-1 | EBI2 antag | SENP8 block-2 | SENP7 block | AHR act
Cc1ccc(Nc2nc(N)nc(CSc3ncccn3)n2)cc1 | i | i | i | i | i | 67.8
N#C/C(=C\c1ccccc1O)C(=O)Nc1cccnc1 | 77 | i | i | 51 | 75 | i
CC(C)Oc1ccc(Br)cc1/C=N\NC(N)=S | i | i | i | i | i | i
Cc1nnsc1C(=O)NC(=O)Nc1ccc(F)c(Cl)c1 | 81.9 | i | i | 78.2 | i | i
CCOCCCNC(=O)C1c2ccccc2C(=O)N2CCc3ccccc3C12 (stereo unspecified) | i | i | i | i | i | 76
CCOc1cccc(CNc2ccc(O)cc2)c1OCc1ccccc1Cl | i | i | i | i | 55 | i
COc1ccc(NC(=S)N2CCc3ccccc32)cc1OC | i | i | i | i | i | 53
CCN(C(=O)CSc1nc(C)nc2sc(C)c(C)c12)c1ccc(F)cc1 | i | i | i | i | i | i
Cc1ccc2nc(SC(C(=O)Nc3ccc(F)cc3)c3ccccc3)[nH]c2c1 (stereo unspecified) | i | i | i | i | i | 78.9
